U2OS ROS induce: ROS inducers in U2OS cancer cells, primary screen, cell-based, H2DCF-DA fluorescence; AID 624156, 2012; ROS induction (% of piperlongumine), % at 10 µM; U2OS ROS induction; hit rate 2% among 46,000; in the data active = ROS induction above about 79%, passing the limit was not always enough; inconclusive = no clear call, values can overlap the other calls
NOMO-1 viab: NOMO-1 AML cell viability reduction, primary screen, STK33 inhibitor project, CellTiter-Glo luminescence; NOMO-1 AML viability, 72 h; inhibition, % (concentration not given with the values); hit rate 7.5% among 37,000; AID 2330, 2010; in the data active = inhibition above about 80%; inconclusive = no clear call, values can overlap the other calls
Large screens that a line does not name were inactive. The full list was thinned out, with hits kept by preference.

Cn1c2ccccc2c2nnc(SCC(=O)c3ccc(Cl)cc3)nc21	U2OS ROS induce 117
O=C1O[C@@H](c2ccccc2)[C@@H](c2ccccc2)N2[C@@H](c3ccc(OCCO)cc3)[C@]3(C(=O)Nc4ccc(C#CC5=CCCCC5)cc43)[C@@H](C(=O)N3CCN(c4ncccn4)CC3)[C@H]12	none (no result: NOMO-1 viab)
COc1cc2nc(N3CCN(C(=O)c4ccco4)CC3)nc(N)c2cc1OC	NOMO-1 viab 95
CCCCc1c(-c2ccc(O)cc2)[nH]c2nccnc12	NOMO-1 viab 83
Cc1ccc(S(=O)(=O)Nc2ccc3c(c2)C(=O)N([C@H](C)CO)C[C@@H](C)[C@H](CN(C)C(=O)Nc2ccccc2)O3)cc1	none
Cc1ccc(C(C)C)cc1OCC(O)Cn1c(C)nc2ccccc21 (stereo not drawn)	NOMO-1 viab 105.5
O=[N+]([O-])c1ccc(N2CCN(S(=O)(=O)c3ccc(Cl)s3)CC2)cc1NCc1ccco1	none
CS(=O)(=O)N(CC(=O)NC1CC1)c1cccc(C(F)(F)F)c1	none (no result: U2OS ROS induce)
COc1ccc([Si](C)(C)[C@@H]2[C@@H](CC(=O)N3CCC[C@H]3CO)O[C@]3(C(=O)N(C)c4c(Br)cc(C)cc43)[C@H]2C)cc1	none (no result: NOMO-1 viab)
C[C@H]1CN([C@@H](C)CO)C(=O)Cc2cc(NC(=O)NC3CCCCC3)ccc2O[C@@H]1CN(C)Cc1ccncc1	none
c1ccc(OCCSc2nc3ccccc3n2CCOc2ccccc2)cc1	none
Oc1ccc(CCCCC(CCc2ccc(O)cc2)O[C@@H]2OC[C@@H](O)[C@H](O)[C@H]2O)cc1 (stereo partly drawn)	none (no result: NOMO-1 viab)
Cc1ccc(S(=O)(=O)N(C)C[C@H]2Oc3c(NC(=O)CCCCCC(=O)Nc4ccccc4N)cccc3C(=O)N([C@H](C)CO)C[C@@H]2C)cc1	NOMO-1 viab inconclusive
Cc1ccc(S(=O)(=O)N(C)C[C@H]2Oc3ccc(NC(=O)NC4CCCCC4)cc3CC(=O)N([C@H](C)CO)C[C@H]2C)cc1	none
Cc1sc2ncnc(SCC(=O)Nc3ccccc3Cl)c2c1C	none
C[C@H](CO)N1C[C@H](C)[C@H](CN(C)S(=O)(=O)c2ccc(Cl)cc2)Oc2ccc(NC(=O)C3CC3)cc2CC1=O	U2OS ROS induce 123, NOMO-1 viab inconclusive
C[C@H](CO)N1C[C@H](C)[C@@H](CN(C)Cc2ccc(C(=O)O)cc2)Oc2c(NC(=O)C3CCOCC3)cccc2C1=O	none
C[C@H](CO)N1C[C@H](C)[C@H](CN(C)Cc2ccc(Cl)c(Cl)c2)Oc2ccc(NC(=O)C3CC3)cc2CC1=O	none
C[C@H]1CN([C@@H](C)CO)C(=O)CCCn2nncc2CO[C@@H]1CN(C)CC1CC1	none (no result: NOMO-1 viab)
C[C@H](CO)N1C[C@H](C)[C@H](CN(C)CC2CC2)Oc2c(NC(=O)CCCCCC(=O)Nc3ccccc3N)cccc2C1=O	none
C=C1C2=C(O[C@H](/C(C)=C/C(C)CC(C)CC)[C@@H](O)[C@@H]2O)C(=O)N1OC (stereo partly drawn)	U2OS ROS induce 149.1, NOMO-1 viab 107.2
C[C@@H]1CCCCO[C@@H](CN(C)C(=O)NC2CCCCC2)[C@@H](C)CN([C@H](C)CO)C(=O)c2cc(NC(=O)Nc3cccc4ccccc34)ccc2O1	U2OS ROS induce 139.5
C[C@H]1CN([C@@H](C)CO)C(=O)c2cccc(NC(=O)c3ccc(-c4nccs4)cc3)c2O[C@H]1CN(C)C	none
C[C@H](CO)N1C[C@H](C)[C@@H](CN(C)Cc2ccc3c(c2)OCO3)Oc2c(NC(=O)Nc3ccc(F)cc3)cccc2C1=O	none
C=CCNC(=O)[C@@H]1[C@H]2C(=O)O[C@H](c3ccccc3)[C@H](c3ccccc3)N2[C@H](c2ccccc2OCCO)[C@@]12C(=O)N(C(=O)OCCOC)c1ccc(C#CCCO)cc12	none (no result: NOMO-1 viab)
C[C@@H]1CN([C@@H](C)CO)C(=O)c2cc(NC(=O)Nc3ccc4c(c3)OCO4)ccc2O[C@H]1CN(C)Cc1ccc(Cl)c(Cl)c1	NOMO-1 viab 94.7
Cc1ccc(S(=O)(=O)N(C)C[C@H]2Oc3c(NS(=O)(=O)c4ccc(Cl)cc4)cccc3C(=O)N([C@@H](C)CO)C[C@@H]2C)cc1	none
C[C@@H]1CN([C@@H](C)CO)C(=O)c2cccc(NC(=O)Nc3ccc4c(c3)OCO4)c2O[C@H]1CN(C)Cc1ccccc1	NOMO-1 viab 106.6
N#CCCN(/N=C/c1ccccc1)C1=NS(=O)(=O)c2ccccc21	U2OS ROS induce 128
C[C@@H]1CN([C@H](C)CO)C(=O)c2cc(NC(=O)Cc3ccccc3)ccc2O[C@H]1CN(C)Cc1ccc2c(c1)OCO2	none
C[C@@H]1CN([C@H](C)CO)C(=O)Cc2cc(NC(=O)CCCCCC(=O)Nc3ccccc3N)ccc2O[C@@H]1CN(C)C(=O)Nc1ccc(C(F)(F)F)cc1	none
CC(=O)Nc1ccc(NC(=O)/C=C/c2ccccc2)cc1	none (no result: NOMO-1 viab)
COC(=O)C1=C(O)/C(=C/c2ccc(O)cc2)SC1=Nc1ccccc1	U2OS ROS induce 164 (no result: NOMO-1 viab)
O=C(/C=N/O)Nc1cc(C(F)(F)F)cc(C(F)(F)F)c1	NOMO-1 viab 116
O=C(CCCCCCC(=O)Nc1ccccc1O)N/N=C/c1cccc(B(O)O)c1	none (no result: NOMO-1 viab)
Cc1ccccc1-c1nc2cc(NC(=O)COc3ccc(Cl)cc3)ccc2o1	none (no result: U2OS ROS induce)
COc1ccc(C2CC(=O)c3c(O)cc(O[C@@H]4O[C@H](CO[C@@H]5O[C@@H](C)[C@H](O)[C@@H](O)[C@H]5O)[C@@H](O)[C@H](O)[C@H]4O)cc3O2)cc1 (stereo partly drawn)	none
COC(=O)c1cccc(NC(=O)CSc2nc(C)cc(C(F)(F)F)n2)c1	none
C[C@@H]1CN([C@H](C)CO)C(=O)c2cccc(NC(=O)NC3CCCCC3)c2O[C@@H]1CN(C)Cc1ccc(Oc2ccccc2)cc1	none
CCOC(=O)c1c(C)n(C)c2ccc(O)c(S(=O)(=O)c3ccc(C)cc3)c12	none
CCOc1cc(/C=C2\SC(=O)N(Cc3ccc(F)cc3)C2=O)ccc1O	none (no result: NOMO-1 viab)
COc1c(O)cc2oc3cc(O)c(CC=C(C)C)c(O)c3c(=O)c2c1CC=C(C)C	NOMO-1 viab 97.9
C[C@H](CO)N1C[C@H](C)[C@H](CN(C)Cc2ccc3c(c2)OCO3)Oc2ccc(NC(=O)Nc3cccc4ccccc34)cc2C1=O	NOMO-1 viab 97.8
O=C(COc1ccc(Cl)cc1)Nc1ccc(O)c(-c2nc3ccccc3o2)c1	NOMO-1 viab 98.1 (no result: U2OS ROS induce)
Cc1cc(Cl)ccc1OCC(=O)Nc1ccccc1-c1nc2ccccc2s1	none (no result: U2OS ROS induce)
C=CCNC(=O)[C@H]1[C@@H]2C(=O)O[C@@H](c3ccccc3)[C@@H](c3ccccc3)N2[C@@H](c2ccccc2OCCO)[C@]12C(=O)N(C(=O)OCCOC)c1ccc(C#CC3(O)CCCCCC3)cc12	U2OS ROS induce 95 (no result: NOMO-1 viab)
C[C@H](CO)N1C[C@H](C)[C@H](CN(C)Cc2ccc3c(c2)OCO3)Oc2c(NC(=O)Nc3ccc4c(c3)OCO4)cccc2C1=O	NOMO-1 viab inconclusive
C[C@@H]1CN([C@@H](C)CO)C(=O)c2cccc(NC(=O)C3CCOCC3)c2O[C@H]1CN(C)Cc1ccc(C(F)(F)F)cc1	none
O=C(NCCC12CC3CC(CC(C3)C1)C2)C1CCCCC1	none (no result: NOMO-1 viab)
Cc1ccc(OC(C)(C)C(=O)Nc2ccc(Oc3ccc(F)cc3F)nc2)c2c1CCC2	none
Cn1c(SCC(=O)Nc2cc(Cl)cc(Cl)c2)nnc1-c1ccc(Cl)cc1	none
COc1ccc(S(=O)(=O)Nc2ccc3c(c2)CC(=O)N([C@H](C)CO)C[C@@H](C)[C@H](CN(C)C(=O)Nc2ccc(F)cc2)O3)cc1	none
